# Test results as given in PubChem BioAssay AID686979 (National Center for Advancing Translational Sciences (NCATS), 2013).
# Hit rate of the full screen: of about 420,000 compounds, about 50,000 (12%) were called active. Another 26% or so got no clear call; they are omitted. Shown is part of a subset that was picked to be rich in actives. Values without a mark were called inactive. Calls follow the shape of the dose curve; as a rule, active = well fitted inhibition curve with a large enough effect; inconclusive = small, poorly fitted or top-dose-only effect; inactive = flat fitted curve, though single readings scatter.
# Assay: qHTS for Inhibitors of human tyrosyl-DNA phosphodiesterase 1 (TDP1): qHTS in cells in presence of CPT; also: nearly all actives have a fitted effect of over 55% in size
# Settings: chicken DT40 Tdp1-/-;hTDP1 cells + 20 nM CPT, ATP luminescence, 48 h; series mostly up to 46.2 µM; activity change, negative = growth inhibition: at the top concentration
# Summary of the method: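 Chicken DT40 Tdp1-/- cells complemented with human TDP1, 400 cells/well, exposed to compounds plus 20 nM camptothecin for at least 48 h at 37 C; viability read as ATP content by CellTiter-Glo luminescence.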
# % is scaled to controls: 0 for no effect and ±100 for the full control effect; potency is read from the fitted curve at half-maximal effect.
Compound,"activity change, negative = growth inhibition",Potency
COc1cccc(NC(=O)c2ccccc2N(Cc2ccccc2)S(C)(=O)=O)c1,-18.5%,–
O=C(CSc1nc2ccc([N+](=O)[O-])cc2[nH]1)c1ccc(Cl)cc1,-27%,–
COc1cc(OC)c(C(=S)N2CCCC2)cc1OC,-22%,–
O=C(COc1ccc(Cl)cc1)NC(=S)Nc1ccccc1N1CCOCC1,8.34%,–
Cc1cc2c(cc1C)NC1(C[C@H]3CCC(=O)N4CC[C@@H](C1)[C@@H]34)C(=NC(C)(C)CC(C)(C)C)N2 (some centres not stated),–,20.6 µM (active)
O=C(CCc1nc2sc3c(c2c(=O)[nH]1)CCCC3)NCC(=O)Nc1ccccc1Br,13.3%,–
CS(=O)(=O)Nc1ccccc1C(=O)OCC(=O)NC1CC1,-21.4%,–
CCC(=O)c1c[nH]c(C(=O)NCC2CCCO2)c1 (configuration not stated),-0.0051%,–
Cc1ccc2c(=O)c(C(=O)c3ccc(F)cc3)cn(CC(=O)NC3CCCCC3)c2n1,-17.8%,–
CCCCNC(=O)C1CCCNC1=O (configuration not stated),-27.3%,–
CCNc1c(NS(=O)(=O)c2ccc(C3CCCCC3)cc2)c(=O)oc2ccccc12,–,18.4 µM (active)
COc1ccc(S(=O)(=O)N2CCN(C(=O)N(C)C)C2C)cc1 (configuration not stated),25.4%,–
COc1cc(OC)cc(-c2nnc(N(C)C(=O)c3ccncc3)s2)c1,-16.9%,–
CC1(C)CC(=O)C2=C(C1)Nc1cc(C(=O)c3ccccc3)ccc1NC2c1ccccn1 (configuration not stated),4.03%,–
O=C(NCCCN1CCCCC1)C1CCCN(c2ncnc3c2nc2n3CCCCC2)C1 (configuration not stated),4.33%,–
CN(Cc1ccccc1F)C(=O)C(Cc1ccccc1)NC(=O)c1ccccc1 (configuration not stated),–,29.1 µM (active)
O=C(NCCc1cccc(F)c1)C1CC(O)CN1C(=O)Nc1ccccc1 (configuration not stated),-13.5%,–
Nc1ncnc2c1ncn2[C@@H]1O[C@H](C(=O)N2CCCN(Cc3ccccc3F)CC2)[C@@H](O)[C@H]1O,-1.31%,–
O=C(N/N=C/c1c(Cl)[nH]c2ccccc12)c1sc2ccccc2c1Cl,–,23.1 µM (active)
Cn1nccc1C(=O)NC1CCCc2c1cnn2-c1ccccc1F (configuration not stated),–,4.61 µM (active)
O=C(CC1SC(N2CCCC2)=NC1=O)Nc1ccc(C(=O)NCCc2ccc(F)cc2)cc1 (configuration not stated),-11.2%,–
Cc1ccc(Cn2c(=O)n(CCCC(=O)NCc3ccccc3Cl)c(=O)c3ccccc32)cc1,-13.5%,–
NC(=O)N1CCc2ccccc21,-8.45%,–

Compound,"activity change, negative = growth inhibition",Potency
COc1ccc(-c2c(C#Cc3ccccc3)c3ccccc3n2C)cc1,-25.1%,–
CCOC(=O)C(=CNc1cccc(C)n1)C(=O)OCC,-1.85%,–
Cc1ccc(Nc2nc(Cl)c(C=O)s2)cc1,–,18.4 µM (active)
Cc1ccc(OCC(=O)Nc2ccc(N3CCN(C(=O)c4ccco4)CC3)cc2)c(C)c1,–,16.4 µM (active)
Cc1ccc(C(CNC(=O)Nc2ccccc2)N2CCN(C)CC2)cc1 (configuration not stated),-7.62%,–
CCOC(=O)C1CCN(c2ncnc3c2c(-c2ccccc2)cn3-c2cccc(C)c2)CC1,–,18.4 µM (active)
O=C(c1cc(S(=O)(=O)N2CCOCC2)ccc1Cl)N1CCOCC1,11%,–
Nc1ccccc1C(=O)NC1CCCCNC1=O (configuration not stated),10.6%,–
CCC(=O)Nc1c(C(=O)N2CCN(c3ccc(F)cc3)CC2)oc2ccccc12,–,13 µM (active)
COc1ccc(S(=O)(=O)NCC2CCCN(C(=O)c3occc3C)C2)cc1 (configuration not stated),-0.797%,–
CC1Cc2cc(S(=O)(=O)CCC(=O)Nc3ccc(F)c(Cl)c3)ccc2N1C(=O)C1CC1 (configuration not stated),–,10.3 µM (active)
Cc1cc(NC(=O)c2ccccc2C)no1,-8.51%,–
Cc1nc2c(c(C)nn2-c2ccccc2)c(C)c1C,0.197%,–
CCOc1ccc(C2/C(=C(/O)c3ccc4c(c3)CC(C)O4)C(=O)C(=O)N2CCCn2ccnc2)cc1 (configuration not stated),-13.3%,–
COc1ccccc1CNC(=O)CNC(=O)c1cn(-c2ccccc2OC)c(=O)c2ccccc12,3.6%,–
COc1ccc(NC(=O)c2ccc3oc(=O)c(S(=O)(=O)c4ccc(F)cc4)cc3c2)c(OC)c1,0.795%,–
COc1ccnc2c1c(=O)n(Cc1cccc(F)c1)c(=O)n2C,-11.8%,–
CCc1[nH]nc(C(=O)N2CCCC(CNS(=O)(=O)c3cccs3)C2)c1C (configuration not stated),-13.1%,–
C=CCN1C(=NC(=O)COc2ccccc2)SC2CS(=O)(=O)CC21 (configuration not stated),-2.8%,–
Fc1ccc(/C=N/Nc2nc(-c3cccnc3)nc3ccccc23)cc1,–,20.6 µM (active)
CCOC(=O)COc1ccc(Cl)cc1C1NC(=O)NC(C)=C1C(C)=O (configuration not stated),-12%,–
O=C(CN(C(=O)c1csnn1)c1cccc(Cl)c1)NC1CCCC1,-0.246%,–
O=Cc1c(N2CCN(c3cccc(Cl)c3)CC2)nc2ccccn2c1=O,-27.9%,–

Compound,"activity change, negative = growth inhibition",Potency
Cc1nc(-c2ccc(Cl)cc2)sc1C(=O)NN,-22.1%,–
COc1ccccc1NC(=O)COC(=O)COc1ccccc1F,1.41%,–
COc1ccc2[nH]c(C(=O)N3CCN(C)CC3)c(C)c2c1,16.8%,–
O=C(O)C1CCC(CNS(=O)(=O)c2ccc(Br)cc2)CC1 (configuration not stated),0.756%,–
Cc1ccc(/C=N/NC(=O)Cn2nc(C)c(Br)c2C)o1,-14.3%,–
Cc1cc2c(cc1C)NC(c1ccccn1)C1=C(CC(C)(C)CC1=O)N2 (configuration not stated),-14.7%,–
O=C(N/N=C/c1ccc([N+](=O)[O-])cc1)C(=O)N1CCCC1,-9.59%,–
CCCCc1nc(NCCN)c(C#N)c2c1CSC(C)(C)C2,–,20.6 µM (active)
COc1ccc(C2=CC(c3ccccc3Cl)n3nc(-c4ccc(Cl)cc4)nc3N2)cc1 (configuration not stated),-25.4%,–
CCCCn1c(SCC(=O)N2CCOCC2)nc2c1c(=O)n(C)c(=O)n2C,2.67%,–
Brc1cc(/C=N/n2cnnc2)oc1Br,-27.2%,–
CN1CCC(N(C)S(=O)(=O)c2ccc(NC(=O)c3cccc(C#N)c3)cc2)CC1,-9.95%,–
CC1(c2ccc3ccccc3c2)NC(=O)N(CC(N)=O)C1=O (configuration not stated),2.31%,–
O=C(NC(=S)Nc1ccccc1N1CCCCC1)c1ccc(F)cc1,-10.6%,–
CC1C(=O)Nc2ccccc2N1C(=O)c1ccc(F)cc1F (configuration not stated),-6.81%,–
Cc1ccnc(NC(=O)C2CCN(S(=O)(=O)c3c(C)c(C)cc(C)c3C)CC2)c1,26.2%,–
O=C(Nc1c(Br)cc2c(c1Br)Cc1ccccc1-2)C(F)(F)F,-14%,–
O=C(NCc1ccc2c(c1)OCO2)c1cc(F)c(F)cc1Cl,21.1%,–
Cc1ccc(CN2CCC(CNC(=O)c3cnn(-c4ccccc4Cl)c3C3CCN(C(=O)OC(C)(C)C)CC3)CC2)cc1,–,5.8 µM (active)
COc1cc(C(=S)NC2CCCCC2)ccc1O,-6.73%,–
COc1ccc(C(=O)OC(C)C(=O)NC2CCCC2)cc1S(=O)(=O)N1CCOCC1 (configuration not stated),-15.1%,–
